Compound activity (PubChem BioAssay)
This is a sample that favours compounds with a hit; in the whole collection about 5.2% have one here.
NadD block: NadD (S. aureus) enzyme inhibition; 0.78% of 360,000 active; inhibition, % at 20 µM; purified NadD enzyme, colorimetric absorbance read-out; AID 602399; in the data active means inhibition above about 26%
SKN-1 inh: blocks SKN-1 activity in C. elegans | C. elegans VP596 Pgst-4::GFP/RFP ratio, acrylamide-induced, 24 h | inhibition, % at 21.8 µM | 0.49% of 360,000 active | AID 624304;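 active means interference check ratio from 0.5 to 1.5 plus GFP to RFP signal ratio inhibition reaching or exceeding a fixed threshold, cut at about 30% in these data, passing the limit was not always enough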
SMARCA2 activ: increases SMARCA2 function in MMTV reporter cells | MG213 cells, MMTV-luciferase reporter, dexamethasone, overnight | activation, % at 9.1 µM | 1% of 370,000 active; in the data active means activation above about 7.8%;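 further: 0% = vehicle wells and 100% = reference activator wells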
Vif imaging: inhibitors of HIV Vif; HEK293T cells, Vif self-association by quenched fluorescence, imaging, 24 h; inhibition, % at 7.49 µM; 0.35% of 340,000 active; AID 602346; in the data active means inhibition above about 50%, passing the limit was not always enough
GRIN3A LBD mod: modulators (binders) of human NR3A ligand-binding domain. NR3A LBD differential scanning fluorimetry, Tm shift; 0% = protein alone, 100% = glycine-bound protein. 2.5% of 340,000 active. Tm shift relative to glycine control, % at 25 µM. AID 1259313;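 active means melting temperature shift of at least 10% of the positive control shift, at one fixed dose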
esBAF inh: SWI/SNF esBAF complex inhibition. mouse ES cells, Bmi1-luciferase knock-in reporter, 24 h; 100% = twice the neutral-well signal. reporter increase, % at 12.5 µM. 2% of 350,000 active; in the data active means activation above about 40%;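 further: 0% = median of the plate's neutral control wells and 100% = double that signal; a rise in the Bmi1 reporter signal indicates esBAF inhibition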
Starred values were filed as active, the others as inactive.

`CCOCC(=O)Nc1cccc(Br)c1` gave NadD block 2, SKN-1 inh 37*, SMARCA2 activ 1, Vif imaging 26, GRIN3A LBD mod -3 and esBAF inh -3.
Screening O=C(Nc1ccc2c(c1)[C@@H]1C[C@H](CC(=O)N3CCc4ccccc4C3)O[C@H](CO)[C@@H]1O2)C1CCC1 returned esBAF inh 2.
O=C(CCCOC(=O)c1cccnc1Cl)c1ccc(Br)cc1 was read as NadD block -4, SKN-1 inh -3, SMARCA2 activ -3, Vif imaging -10, GRIN3A LBD mod 3 and esBAF inh 10.
Screening O=C(Nc1ccccc1F)c1cnccn1 returned NadD block -3, SKN-1 inh 11, SMARCA2 activ -2, Vif imaging 1, GRIN3A LBD mod -1 and esBAF inh 10.
Screening C[C@@H]1CN([C@H](C)CO)C(=O)c2cc(-c3cccc(C(=O)N(C)C)c3)cnc2O[C@@H]1CN(C)S(=O)(=O)c1ccccc1 returned esBAF inh 4.
`Cc1nc(NC(=O)c2ccc(Br)o2)ccc1Br` gave NadD block -2, SKN-1 inh 11, SMARCA2 activ 2, Vif imaging -7 and GRIN3A LBD mod 2.
Screening CN=Cc1cc(-c2ccccc2)sc1O returned NadD block -3, SKN-1 inh 7, SMARCA2 activ 0, Vif imaging 0, GRIN3A LBD mod 0 and esBAF inh 64*.
`O=C(NC[C@@H]1CC[C@@H](Cc2ccc(-c3ccccc3)cc2)O1)Nc1ccc(Br)cc1` gave NadD block 2, SKN-1 inh 14, SMARCA2 activ -4, Vif imaging -26, GRIN3A LBD mod 24* and esBAF inh 4.
Screening O=C(Nc1ccccc1Cl)C1CCCN(S(=O)(=O)c2cccc3cccnc23)C1 (stereo not given) returned NadD block 0, SKN-1 inh -1, SMARCA2 activ -3, Vif imaging 0, GRIN3A LBD mod 0 and esBAF inh 0.
O=C(Nc1ccccc1)Nc1ccc2c(c1)[C@@H]1C[C@H](CC(=O)N3CCCCC3)O[C@H](CO)[C@@H]1O2 was read as esBAF inh 4.
Screening S=C(NC1CCCCC1)N1CCc2ccccc2C1 returned NadD block -3, SKN-1 inh 7, SMARCA2 activ 2, Vif imaging -11, GRIN3A LBD mod 11* and esBAF inh 15.
For O=C1CC2(CCCC2)CC(=O)N1c1ccccc1 the results were NadD block -4, SKN-1 inh 2, SMARCA2 activ -4, Vif imaging -2, GRIN3A LBD mod -1 and esBAF inh 2.
CC(=O)Nc1ccc(-c2cc(-c3ccccc3)nc(-c3ccccc3)n2)cc1 was read as NadD block 0, SKN-1 inh -1, SMARCA2 activ -2, Vif imaging -2 and GRIN3A LBD mod 36*.
O=C(Nc1ccccn1)Nc1ccccc1Cl was read as NadD block -5, SKN-1 inh 31, SMARCA2 activ 2, Vif imaging -3, GRIN3A LBD mod 0 and esBAF inh 53*.
For Cc1cccc(NC(=S)N=Nc2c(O)[nH]c3ccccc23)c1 the results were NadD block 10, SKN-1 inh -2, SMARCA2 activ 6, Vif imaging 3 and GRIN3A LBD mod 8.
O=C(NCC1CCCO1)c1ccc2c3n(nc2c1)-c1ccccc1CO3 (stereo not given) was read as NadD block -4, SKN-1 inh -9, SMARCA2 activ 6, GRIN3A LBD mod 0 and esBAF inh 70*.
`Cc1nn(Cc2ccccc2)c(Cl)c1/C=N/NC(=O)CNc1cccc(C(F)(F)F)c1` gave NadD block -3, SKN-1 inh -3, SMARCA2 activ -5, Vif imaging -3, GRIN3A LBD mod 27* and esBAF inh -9.
Screening Nc1[nH]n(-c2ccccc2)c(=O)c1N=Nc1ccc2c(c1)OCO2 returned NadD block -2, SKN-1 inh -10, SMARCA2 activ 0, Vif imaging -8, GRIN3A LBD mod 11* and esBAF inh 33.
Screening CC(=O)c1ccc2c(c1)C1C=CCC1C(c1ccncc1)N2 (stereo not given) returned NadD block 4, SKN-1 inh 10, SMARCA2 activ 3, Vif imaging 11, GRIN3A LBD mod -6 and esBAF inh 54*.
Screening Fc1ccc(-n2nnc(-c3ccnc4ccccc34)n2)cc1 returned NadD block -2, SKN-1 inh 25, SMARCA2 activ 5, Vif imaging -4, GRIN3A LBD mod 1 and esBAF inh 61*.
CCCn1nnc(NC(=O)c2cc3ccccc3o2)n1 was read as NadD block -2, SKN-1 inh 11, SMARCA2 activ 8, GRIN3A LBD mod 5 and esBAF inh 50*.
Screening CO[C@@H]1CN(C)C(=O)c2cc(NC(=O)C3CCC3)ccc2OC[C@H](C)N(C)C[C@@H]1C returned esBAF inh -8.
For O=C1c2cccc3c(N4CCCCC4)ccc(c23)C(=O)N1c1cccc(O)c1 the results were NadD block 7, SKN-1 inh 17, SMARCA2 activ 1, Vif imaging 185* and GRIN3A LBD mod -12.
Cc1cc(N)n2ncc(-c3ccccc3)c2n1 was read as NadD block 2, SKN-1 inh -9, SMARCA2 activ 6, Vif imaging 17, GRIN3A LBD mod -23 and esBAF inh 51*.
CCN(CC)CCC(c1cc(OC)c(OC)c(OC)c1)c1c(OC)cc(OC)c2c(C)cc(=O)oc12 (stereo not given) was read as NadD block -3, SKN-1 inh 40*, SMARCA2 activ 2, Vif imaging -4, GRIN3A LBD mod 0 and esBAF inh -4.
O=C(Nc1ccc(Cl)cc1)Nc1ccccn1 was read as NadD block -5, SKN-1 inh 25, SMARCA2 activ 1, Vif imaging -1, GRIN3A LBD mod -2 and esBAF inh inconclusive.
For Cc1ccc(OCC(=O)Sc2ccc(C)cc2)cc1 the results were NadD block -9, SKN-1 inh 56*, SMARCA2 activ 1, Vif imaging 1, GRIN3A LBD mod 15* and esBAF inh 2.
C[C@H](CO)N1C[C@H](C)[C@@H](CN(C)C(=O)NC2CCCCC2)Oc2c(NS(C)(=O)=O)cccc2C1=O was read as esBAF inh -5.
CCn1cc([N+](=O)[O-])c(C(=O)N2N=C(c3ccc(Cl)c(Cl)c3)CC2c2ccccc2O)n1 (stereo not given) was read as NadD block 13, SKN-1 inh 13, SMARCA2 activ -4, Vif imaging 6 and GRIN3A LBD mod 7.
